From PubChem BioAssay AID1159580 (chemical genetic matrix, 2015)
Where “and” joins values, the source holds several entries; their conditions need not be identical. Identical values can stand only once. About 2,000 (36%) of roughly 5,500 compounds were called active. Not shown: some 18% with an inconclusive outcome. No stated cut-off is given here; in the data, active means normalized growth mostly below about 0.91 (no sharp cut-off); inconclusive means no clear call, values can overlap the other calls; inactive means mostly above about 0.92. The list shows a part of the results.

Assay: chemical genetic growth profiling, strain panel (AID 1159580);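 further: tested at 20 µM; growth read once vehicle control cultures reached saturation at 30 °C; 1 = growth at the plate median or of vehicle wells; lower values mean less growth of the strain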
Details: S. cerevisiae deletion strains, growth OD

Measured: normalized growth

C[C@]12CCC3c4ccc(OC(=O)c5ccccc5)cc4CCC3C1CCC2=O (stereo not given in full)
inactive: locus YAL013W, strain DEP1, hits give low values 0.986 | locus YAL021C, strain ccr4, hits give low values 1 | locus YAL026C, strain drs2, hits give low values 0.989 | locus YAL030W, strain snc1, hits give low values 0.99 | locus YBL061C, strain skt5, hits give low values 0.987 | locus YBR009C, strain hhf1, hits give low values 0.972 | locus YBR021W, strain FUR4, hits give low values 0.981 | locus YBR023C, strain chs3, hits give low values 0.984 | locus YBR171W, strain sec66, hits give low values 0.977 | locus YBR229C, strain ROT2, hits give low values 1 | locus YBR231C, strain swc5, hits give low values 0.987 | locus YBR279W, strain paf1, hits give low values 0.988 | locus YCL011C, strain gbp2, hits give low values 0.987 | locus YCL016C, strain dcc1, hits give low values 0.985 | locus YCL029C, strain bik1, hits give low values 0.996 | locus YCL061C, strain MRC1, hits give low values 0.988 | locus YCL069W, strain vba3, hits give low values 0.986 | locus YCR088W, strain abp1, hits give low values 0.984 | locus YDL005C, strain med2, hits give low values 0.987 | locus YDL035C, strain GPR1, hits give low values 0.986 | locus YDL040C, strain nat1, hits give low values 0.993 | locus YDL074C, strain BRE1, hits give low values 0.974 | locus YDL101C, strain DUN1, hits give low values 1 | locus YDL185W, strain tfp1, hits give low values 0.951 | locus YDL192W, strain arf1, hits give low values 1.02 | locus YDR001C, strain nth1, hits give low values 0.986 | locus YDR069C, strain doa4, hits give low values 0.98 | locus YDR101C, strain arx1, hits give low values 0.969 | locus YDR137W, strain rgp1, hits give low values 1 | locus YDR159W, strain sac3, hits give low values 0.968 | locus YDR162C, strain NBP2, hits give low values 1.01 | locus YDR195W, strain ref2 0.934 | locus YDR297W, strain sur2, hits give low values 0.985 | locus YDR318W, strain mcm21, hits give low values 1.02 | locus YDR334W, strain swr1, hits give low values 0.986 | locus YDR335W, strain msn5, hits give low values 0.982 | locus YDR388W, hits give low values 0.992 | locus YDR392W, strain spt3, hits give low values 0.864 | locus YDR502C, strain sam2, hits give low values 1 | locus YEL003W, strain gim4, hits give low values 0.977 | locus YEL037C, strain rad23, hits give low values 0.98 | locus YEL061C, strain CIN8 (second series), hits give low values 0.981 | locus YEL061C, strain CIN8, hits give low values 1 | locus YER015W, strain faa2, hits give low values 0.991 | locus YER016W, strain bim1, hits give low values 0.969 | locus YER110C, hits give low values 0.982 | locus YER111C, strain swi4, hits give low values 0.974 | locus YER155C, strain BEM2 (second series), hits give low values 0.974 | locus YER155C, strain BEM2, hits give low values 0.996 | locus YER167W, strain BCK2, hits give low values 1.01 | locus YFR010W, strain ubp6, hits give low values 0.993 | locus YGL078C, strain dbp3, hits give low values 1.01 | locus YGL086W, strain mad1, hits give low values 0.972 | locus YGL167C, strain pmr1, hits give low values 0.965 | locus YGL173C, strain kem1, hits give low values 0.988 | locus YGL227W, strain vid30, hits give low values 0.986 | locus YGL240W, strain doc1, hits give low values 0.99 | locus YGL248W, strain PDE1, hits give low values 1.02 | locus YGL253W, strain hxk2, hits give low values 0.976 | locus YGR135W, strain pre9, hits give low values 1.03 | locus YGR252W, strain gcn5, hits give low values 1.2 | locus YHR013C, strain ard1, hits give low values 0.939 | locus YHR027C, strain rpn1, hits give low values 0.996 | locus YHR030C, strain SLT2, hits give low values 0.991 and 1.06 | locus YHR079C, strain IRE1 (second series), hits give low values 0.997 | locus YHR079C, strain IRE1, hits give low values 1.07 | locus YHR094C, strain hxt1, hits give low values 0.999 | locus YHR129C, strain ARP1, hits give low values 0.997 | locus YHR142W, strain chs7, hits give low values 0.996 | locus YHR200W, strain rpn10, hits give low values 0.994 | locus YIL066C, strain RNR3, hits give low values 1 | locus YIL073C, strain SPO22, hits give low values 0.933 | locus YIL125W, strain kgd1, hits give low values 1 | locus YIR030C, strain dcg1, hits give low values 1.01 | locus YJL092W, strain hpr5, hits give low values 0.98 | locus YJL095W, strain BCK1 (second series), hits give low values 0.992 | locus YJL095W, strain BCK1, hits give low values 1.05 and 1.07 | locus YJL115W, strain asf1, hits give low values 0.995 | locus YJL129C, strain trk1, hits give low values 0.979 | locus YJL134W, strain LCB3, hits give low values 0.987 | locus YJL154C, strain vps35, hits give low values 0.986 | locus YJL164C, strain tpk1, hits give low values 0.977 | locus YJL166W, strain qcr8, hits give low values 0.983 | locus YJL168C, strain set2, hits give low values 0.996 | locus YJL187C, strain SWE1 (second series), hits give low values 1.01 | locus YJL187C, strain SWE1, hits give low values 0.996 | locus YJR043C, strain POL32, hits give low values 1.01 | locus YJR066W, strain TOR1, hits give low values 1.01 | locus YJR075W, strain HOC1, hits give low values 0.998 | locus YKL009W, strain mrt4, hits give low values 0.977 | locus YKL068W, hits give low values 0.975 | locus YKL085W, strain MDH1 (second series), hits give low values 1.01 | locus YKL085W, strain MDH1, hits give low values 1.01 | locus YKL160W, strain elf1, hits give low values 1.01 | locus YKR001C, strain vps1, hits give low values 0.993 | locus YKR026C, strain gcn3, hits give low values 0.978 | locus YKR091W, strain srl3, hits give low values 0.986 | locus YLL001W, strain dnm1, hits give low values 0.998 | locus YLL026W, hits give low values 0.984 | locus YLL041C, strain sdh2, hits give low values 0.989 | locus YLR027C, strain aat2, hits give low values 0.998 | locus YLR039C, strain RIC1, hits give low values 1.01 | locus YLR058C, strain SHM2, hits give low values 1.01 | locus YLR102C, strain apc9, hits give low values 0.993 | locus YLR113W, strain HOG1, hits give low values 1 | locus YLR221C, strain rsa3, hits give low values 1.01 | locus YLR258W, strain gsy2, hits give low values 0.971 | locus YLR262C, strain YPT6 (second series), hits give low values 0.94 | locus YLR262C, strain YPT6, hits give low values 0.959 | locus YLR268W, strain sec22, hits give low values 0.972 | locus YLR320W, strain mms22, hits give low values 0.98 | locus YLR330W, strain CHS5, hits give low values 0.984 | locus YLR342W, strain FKS1 (second series), hits give low values 1.01 | locus YLR342W, strain FKS1, hits give low values 0.979 | locus YLR357W, strain rsc2, hits give low values 0.947 | locus YLR370C, strain arc18, hits give low values 0.99 | locus YLR371W, strain rom2, hits give low values 1 | locus YLR384C, strain iki3, hits give low values 0.985 | locus YLR418C, strain cdc73, hits give low values 1.07 | locus YML016C, strain PPZ1, hits give low values 0.998 | locus YML032C, strain rad52, hits give low values 1.03 | locus YML120C, strain ndi1, hits give low values 0.986 | locus YML124C, strain tub3, hits give low values 1.01 | locus YMR058W, strain fet3, hits give low values 0.985 | locus YMR078C, strain ctf18, hits give low values 1.01 | locus YMR125W, strain sto1, hits give low values 0.978 | locus YMR129W, hits give low values 0.969 | locus YMR205C, strain PFK2, hits give low values 0.949 | locus YMR223W, strain ubp8, hits give low values 1.04 | locus YMR231W, strain pep5, hits give low values 0.979 | locus YMR263W, strain SAP30, hits give low values 0.997 | locus YMR307W, strain GAS1, hits give low values 1.22 | locus YNL067W, strain RPL9B, hits give low values 1.02 | locus YNL071W, strain lat1, hits give low values 0.993 | locus YNL128W, strain TEP1, hits give low values 0.971 | locus YNL153C, strain GIM3, hits give low values 1.02 | locus YNL183C, strain NPR1, hits give low values 1.01 | locus YNL209W, strain ssb2, hits give low values 0.989 | locus YNL233W, strain BNI4, hits give low values 1.01 | locus YNL248C, strain rpa49, hits give low values 1.01 | locus YNL250W, strain rad50, hits give low values 0.96 | locus YNL271C, strain bni1, hits give low values 1.02 | locus YNL298W, strain CLA4, hits give low values 1.01 | locus YNL307C, strain MCK1, hits give low values 0.996 | locus YNL322C, strain KRE1 (second series), hits give low values 0.994 | locus YNR049C, strain mso1, hits give low values 0.98 | locus YNR052C, strain pop2, hits give low values 1.02 | locus YOL012C, strain htz1 1.22 | locus YOL147C, strain pex11, hits give low values 0.998 | locus YOR001W, strain rrp6, hits give low values 1.01 | locus YOR061W, strain CKA2, hits give low values 1.01 | locus YOR069W, strain VPS5, hits give low values 0.993 | locus YOR070C, strain gyp1, hits give low values 0.984 | locus YOR080W, strain dia2, hits give low values 0.983 | locus YOR083W, strain WHI5, hits give low values 1.03 | locus YOR106W, strain vam3, hits give low values 1.04 | locus YOR136W, strain idh2, hits give low values 0.992 | locus YOR144C, strain elg1, hits give low values 0.998 | locus YOR184W, strain ser1, hits give low values 0.975 | locus YOR231W, strain MKK1, hits give low values 1.08 | locus YOR265W, strain rbl2, hits give low values 0.989 | locus YOR270C, strain vph1, hits give low values 0.99 | locus YOR290C, strain snf2, hits give low values 0.912 | locus YOR316C, strain cot1, hits give low values 0.993 | locus YPL051W, strain arl3, hits give low values 1.02 | locus YPL078C, strain atp4, hits give low values 0.998 | locus YPL106C, strain sse1, hits give low values 0.972 | locus YPL240C, strain hsp82, hits give low values 0.997 | locus YPL241C, strain CIN2, hits give low values 0.999 | locus YPL256C, strain CLN2, hits give low values 1.12 | locus YPR119W, strain clb2, hits give low values 1.01 | locus YPR141C, strain kar3, hits give low values 1.01 | locus YPR163C, strain tif3, hits give low values 1 | locus YPR167C, strain met16, hits give low values 1.01 | strain wtn01, hits give low values 0.983
